We go through eleven compounds from ChEMBL document CHEMBL3988442, “University of Dundee, Small-Polar-MMV Screening Library” (2021).

Each structure is given as a SMILES string. For some of these results: Potency and affinity values are given separately.

What all share (parameters): scale not given: direction of the effect not stated beside the values
Assay [1] deals with Protein translocase subunit SecA (Escherichia coli (strain K12)) (UniProt P10408). The assay can be described thus: Assay to Identify E. coli SecA ATPase Inhibitors. The assay is classed as functional. The conditions noted are these: 30 µM.
Sequence of Protein translocase subunit SecA (Escherichia coli (strain K12)) (P10408 whole entry): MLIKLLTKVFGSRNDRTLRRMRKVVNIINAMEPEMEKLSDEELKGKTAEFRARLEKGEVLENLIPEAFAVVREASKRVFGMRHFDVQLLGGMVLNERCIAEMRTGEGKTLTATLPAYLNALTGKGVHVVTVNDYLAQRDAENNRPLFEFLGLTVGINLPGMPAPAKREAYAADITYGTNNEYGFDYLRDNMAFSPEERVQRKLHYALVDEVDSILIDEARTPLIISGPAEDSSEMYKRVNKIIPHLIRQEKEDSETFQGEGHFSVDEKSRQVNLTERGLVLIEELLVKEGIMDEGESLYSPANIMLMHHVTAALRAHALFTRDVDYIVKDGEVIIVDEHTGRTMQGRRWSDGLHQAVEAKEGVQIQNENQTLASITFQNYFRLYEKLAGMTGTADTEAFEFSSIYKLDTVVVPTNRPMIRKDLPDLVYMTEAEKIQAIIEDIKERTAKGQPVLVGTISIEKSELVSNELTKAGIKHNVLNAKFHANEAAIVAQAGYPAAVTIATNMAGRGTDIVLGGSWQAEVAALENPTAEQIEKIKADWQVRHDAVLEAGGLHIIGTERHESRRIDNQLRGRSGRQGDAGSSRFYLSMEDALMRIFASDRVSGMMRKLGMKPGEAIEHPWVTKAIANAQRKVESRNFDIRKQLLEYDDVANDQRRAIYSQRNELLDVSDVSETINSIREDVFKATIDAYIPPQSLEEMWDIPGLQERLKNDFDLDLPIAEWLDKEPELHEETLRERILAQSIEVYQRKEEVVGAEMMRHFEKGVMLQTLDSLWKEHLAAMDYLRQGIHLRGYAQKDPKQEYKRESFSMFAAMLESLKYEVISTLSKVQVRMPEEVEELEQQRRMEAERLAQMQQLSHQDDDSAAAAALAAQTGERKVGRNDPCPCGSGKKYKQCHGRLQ
The target of assay [2] is T1, Ubiquitin-activating enzyme e1, putative (Leishmania donovani (strain BPK282A1)) (UniProt E9BSI1).
T1 sequence (whole entry): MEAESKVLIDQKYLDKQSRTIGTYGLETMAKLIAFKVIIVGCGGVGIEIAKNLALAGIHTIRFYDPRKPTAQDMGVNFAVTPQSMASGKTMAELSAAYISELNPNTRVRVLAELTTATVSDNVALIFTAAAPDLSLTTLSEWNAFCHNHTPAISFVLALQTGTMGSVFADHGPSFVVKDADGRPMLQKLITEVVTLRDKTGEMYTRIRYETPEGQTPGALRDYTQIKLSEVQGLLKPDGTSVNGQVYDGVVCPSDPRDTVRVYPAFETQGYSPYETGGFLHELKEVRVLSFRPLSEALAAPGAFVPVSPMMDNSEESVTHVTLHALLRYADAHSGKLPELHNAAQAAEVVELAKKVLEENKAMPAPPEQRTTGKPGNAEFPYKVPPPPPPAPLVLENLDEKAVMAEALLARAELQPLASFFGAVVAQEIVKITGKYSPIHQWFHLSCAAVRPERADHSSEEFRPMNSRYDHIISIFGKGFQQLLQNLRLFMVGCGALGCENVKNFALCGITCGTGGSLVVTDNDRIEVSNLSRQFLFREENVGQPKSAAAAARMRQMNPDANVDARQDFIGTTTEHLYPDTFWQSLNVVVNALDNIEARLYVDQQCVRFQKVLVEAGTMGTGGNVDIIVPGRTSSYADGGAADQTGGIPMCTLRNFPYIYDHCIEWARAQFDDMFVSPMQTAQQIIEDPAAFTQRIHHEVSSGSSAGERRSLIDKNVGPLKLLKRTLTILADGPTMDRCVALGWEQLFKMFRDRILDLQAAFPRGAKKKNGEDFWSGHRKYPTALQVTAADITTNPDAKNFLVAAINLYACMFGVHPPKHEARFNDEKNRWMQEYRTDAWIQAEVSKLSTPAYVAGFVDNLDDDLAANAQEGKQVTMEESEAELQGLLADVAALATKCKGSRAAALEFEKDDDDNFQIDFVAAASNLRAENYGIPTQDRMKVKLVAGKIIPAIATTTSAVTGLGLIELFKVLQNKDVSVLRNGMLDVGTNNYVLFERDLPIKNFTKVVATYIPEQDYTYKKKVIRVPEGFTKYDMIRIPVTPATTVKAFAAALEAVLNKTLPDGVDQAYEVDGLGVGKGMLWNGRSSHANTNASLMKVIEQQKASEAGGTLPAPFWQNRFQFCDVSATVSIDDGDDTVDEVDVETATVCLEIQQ
Kind of assay: Leishmania donovani Ubiquitin Activating Enzyme (LdE1). The assay is classed as functional. The conditions noted are these: 30 µM.

The target in assay [3] is AMP-activated protein kinase, AMPK (Homo sapiens) (UniProt P54646+O43741+P54619+Q9UGJ0+Q9Y478+Q13131+Q9UGI9). The assay can be described thus: AMP-dependent Kinase enzyme assay. An in vitro enzyme assay that detects ADP turnover that is directly proportional to AMPK activity. This uses naive AMPK that is activated during the assay with MK-8722. The format is functional. The conditions noted are these: 30 µM.

In assay [4] the target is Sialic acid-binding Ig-like lectin 9 (Homo sapiens) (UniProt Q9Y336). Kind of assay: Hs-Siglec9 ALPHAscreen SOP 20170721. The conditions noted are these: 10 µM.
Sequence of Sialic acid-binding Ig-like lectin 9 (Homo sapiens) (Q9Y336 whole entry): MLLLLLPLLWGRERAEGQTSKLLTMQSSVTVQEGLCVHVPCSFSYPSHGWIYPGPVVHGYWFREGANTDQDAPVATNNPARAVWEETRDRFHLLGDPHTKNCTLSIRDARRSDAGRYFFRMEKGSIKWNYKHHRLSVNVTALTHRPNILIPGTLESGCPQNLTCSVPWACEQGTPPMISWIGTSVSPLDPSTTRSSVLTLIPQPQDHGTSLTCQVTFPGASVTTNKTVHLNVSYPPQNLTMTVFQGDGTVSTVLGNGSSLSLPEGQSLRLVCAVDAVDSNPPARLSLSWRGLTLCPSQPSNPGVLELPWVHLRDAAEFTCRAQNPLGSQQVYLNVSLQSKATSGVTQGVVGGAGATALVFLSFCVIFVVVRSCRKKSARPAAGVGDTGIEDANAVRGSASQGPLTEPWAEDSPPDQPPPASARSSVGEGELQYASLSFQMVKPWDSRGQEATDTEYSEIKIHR
The subject of assay [5] is Trypanosoma cruzi. The assay can be described thus: Trypanosoma cruzi phosphomannomutase and mannose-1-phosphate guanylyltransferase assay. The assay is classed as functional. The conditions noted are these: 10 µM.
In assay [6] the target is T2, Arginase-2, mitochondrial (Homo sapiens) (UniProt P78540).
T2 sequence (whole entry): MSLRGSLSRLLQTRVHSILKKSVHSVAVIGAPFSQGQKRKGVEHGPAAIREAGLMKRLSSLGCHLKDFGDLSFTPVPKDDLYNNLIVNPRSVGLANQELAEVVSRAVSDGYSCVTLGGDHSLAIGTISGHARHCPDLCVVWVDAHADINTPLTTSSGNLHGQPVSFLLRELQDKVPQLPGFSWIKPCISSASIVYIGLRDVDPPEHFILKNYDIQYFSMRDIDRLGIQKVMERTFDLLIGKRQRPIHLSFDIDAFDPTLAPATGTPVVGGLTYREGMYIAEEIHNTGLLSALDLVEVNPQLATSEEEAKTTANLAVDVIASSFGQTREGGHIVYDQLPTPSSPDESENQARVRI
Kind of assay: in vitro enzyme assay to detect the production of urea directly proportional to the activity of Arginase II. Also: in the data most compounds retested in dose-response had high values. The conditions noted are these: 33.3 µM. The assay is classed as functional.

Assay [7] concerns the target T3, Proteasome subunit beta (Trypanosoma cruzi) (UniProt O96673).
T3 sequence (whole entry): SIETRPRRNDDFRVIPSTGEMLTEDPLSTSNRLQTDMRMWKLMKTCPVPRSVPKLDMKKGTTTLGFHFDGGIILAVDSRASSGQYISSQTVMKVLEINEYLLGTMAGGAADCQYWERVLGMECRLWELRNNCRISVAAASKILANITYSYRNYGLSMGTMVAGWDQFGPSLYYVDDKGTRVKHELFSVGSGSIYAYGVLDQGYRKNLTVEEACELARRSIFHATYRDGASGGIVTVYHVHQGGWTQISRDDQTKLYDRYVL
The assay can be described thus: Trypanosoma cruzi proteasome chymotrypsin-like activity (TcProtChymo) assay. Also: in the data most compounds retested in dose-response had high values. The format is functional. The conditions noted are these: 9.37 µM.

The species named for assay [8] is Homo sapiens. Kind of assay: To identify inhibition of the IFN signalling (Jak-Stat) pathway via expression of an eGFP reporter gene under the control of an IFN-stimulated response element (ISRE) containing MxA promoter. The assay is classed as functional. The conditions noted are these: 30 µM. In general terms: Reporter assays use an easily measured gene product as a stand-in for the process of interest.

The target of assay [9] is T4, Tyrosyl-tRNA synthetase, putative (Trypanosoma cruzi (strain CL Brener)) (UniProt Q4DSP6).
T4 sequence (whole entry): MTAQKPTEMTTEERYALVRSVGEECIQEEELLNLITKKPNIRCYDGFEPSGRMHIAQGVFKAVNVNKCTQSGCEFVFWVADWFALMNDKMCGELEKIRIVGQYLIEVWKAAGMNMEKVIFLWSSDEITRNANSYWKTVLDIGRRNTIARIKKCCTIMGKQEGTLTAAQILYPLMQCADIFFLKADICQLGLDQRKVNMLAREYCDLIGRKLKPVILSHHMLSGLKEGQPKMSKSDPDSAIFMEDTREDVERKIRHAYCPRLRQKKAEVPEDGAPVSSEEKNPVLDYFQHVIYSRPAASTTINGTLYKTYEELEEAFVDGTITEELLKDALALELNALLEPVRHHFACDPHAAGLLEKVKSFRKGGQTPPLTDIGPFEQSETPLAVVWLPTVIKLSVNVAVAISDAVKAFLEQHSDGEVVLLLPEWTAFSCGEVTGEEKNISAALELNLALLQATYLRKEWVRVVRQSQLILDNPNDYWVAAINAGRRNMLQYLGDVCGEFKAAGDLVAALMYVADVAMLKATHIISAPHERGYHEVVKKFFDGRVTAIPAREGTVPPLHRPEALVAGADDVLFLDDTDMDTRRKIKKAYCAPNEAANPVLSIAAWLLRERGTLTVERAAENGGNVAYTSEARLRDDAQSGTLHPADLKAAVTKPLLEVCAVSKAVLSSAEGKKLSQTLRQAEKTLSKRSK
The assay can be described thus: Trypanosoma cruzi tyrosyl tRNA synthetase (TcYRS) _High Tyrosine SOP. Also: in the data most compounds retested in dose-response had high values. The format is functional. The conditions noted are these: 30 µM.

The target in assay [10] is T4, Tyrosyl-tRNA synthetase, putative (Trypanosoma cruzi (strain CL Brener)). The assay can be described thus: Trypanosoma cruzi tyrosyl tRNA synthetase (TcYRS) SOP. The format is functional. The conditions noted are these: 30 µM.
Assay [11] concerns the target Chromo domain-containing protein 1 (Saccharomyces cerevisiae (strain ATCC 204508 / S288c) (Baker's yeast)) (UniProt P32657). Kind of assay: ScCHD-1 Enzyme Inhibition Assay. Also: in the data most compounds retested in dose-response had high values. The assay is classed as functional. The conditions noted are these: 30 µM.

Sequence of Chromo domain-containing protein 1 (Saccharomyces cerevisiae (strain ATCC 204508 / S288c) (Baker's yeast)) (P32657 whole entry, the tested form may be a part): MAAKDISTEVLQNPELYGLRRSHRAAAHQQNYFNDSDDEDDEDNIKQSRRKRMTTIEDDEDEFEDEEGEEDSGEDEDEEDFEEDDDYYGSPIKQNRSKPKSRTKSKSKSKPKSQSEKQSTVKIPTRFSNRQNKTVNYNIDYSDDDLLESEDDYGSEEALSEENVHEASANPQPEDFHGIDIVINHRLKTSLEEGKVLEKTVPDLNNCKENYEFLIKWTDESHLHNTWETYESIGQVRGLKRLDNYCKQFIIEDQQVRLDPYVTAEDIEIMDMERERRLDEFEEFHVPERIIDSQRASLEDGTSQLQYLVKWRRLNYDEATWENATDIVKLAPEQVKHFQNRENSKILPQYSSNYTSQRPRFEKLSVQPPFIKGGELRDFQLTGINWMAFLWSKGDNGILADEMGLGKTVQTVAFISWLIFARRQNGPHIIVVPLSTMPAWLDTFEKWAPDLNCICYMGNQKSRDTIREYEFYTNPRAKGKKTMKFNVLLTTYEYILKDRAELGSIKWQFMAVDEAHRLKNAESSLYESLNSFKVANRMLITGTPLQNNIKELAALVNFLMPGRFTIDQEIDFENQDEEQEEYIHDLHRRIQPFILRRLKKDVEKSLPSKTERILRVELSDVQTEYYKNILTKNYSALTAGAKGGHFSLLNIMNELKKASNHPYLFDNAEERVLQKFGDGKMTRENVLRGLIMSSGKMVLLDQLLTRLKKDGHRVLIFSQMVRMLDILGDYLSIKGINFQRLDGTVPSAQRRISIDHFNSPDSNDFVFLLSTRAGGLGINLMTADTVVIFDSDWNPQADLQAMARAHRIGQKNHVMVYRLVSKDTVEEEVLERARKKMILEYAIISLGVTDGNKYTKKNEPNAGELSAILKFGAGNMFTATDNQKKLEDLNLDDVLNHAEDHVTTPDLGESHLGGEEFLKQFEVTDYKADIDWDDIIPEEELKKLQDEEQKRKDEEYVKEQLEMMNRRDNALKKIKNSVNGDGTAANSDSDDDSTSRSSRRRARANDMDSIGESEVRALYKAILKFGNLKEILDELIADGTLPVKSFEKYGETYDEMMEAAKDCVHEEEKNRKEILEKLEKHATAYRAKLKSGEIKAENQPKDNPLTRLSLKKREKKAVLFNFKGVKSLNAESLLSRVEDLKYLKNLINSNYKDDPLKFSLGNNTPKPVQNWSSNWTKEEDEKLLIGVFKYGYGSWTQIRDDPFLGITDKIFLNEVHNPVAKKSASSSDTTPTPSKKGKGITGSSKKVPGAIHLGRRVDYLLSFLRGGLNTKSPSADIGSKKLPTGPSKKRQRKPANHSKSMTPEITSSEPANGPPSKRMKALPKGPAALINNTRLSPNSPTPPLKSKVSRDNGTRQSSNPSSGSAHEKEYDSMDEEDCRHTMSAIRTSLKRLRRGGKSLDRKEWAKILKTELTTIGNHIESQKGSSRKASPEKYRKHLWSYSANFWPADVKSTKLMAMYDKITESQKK

In the case of `COc1ccc(NC(=O)N2CCCC2c2ccco2)cc1OC` (stereo unspecified), the Percent Effect in assay [1] is 0.301%; in assay [2] it was 13%; in assay [3] it was 7.21%; in assay [4] it was -3.22%; in [5], -4.24%; in assay [6], -0.645%. Further, the Percent Effect in [7] is 9.57%; in [8] it was 19.6%; in assay [9] it was -5.29%; in [10] it was 14.1%; in assay [11] it was -9.73%.
Take `Cc1ncsc1C(=O)Nc1cccc(OCC(F)F)n1`: the Percent Effect in [1] is -4.44%; in [2], 2.63%; in assay [3], 10.6%; in [4] it was 1.18%; in assay [5], -4.19%; in [6] it was -8.28%. Also, the Percent Effect is 22.5% in assay [7]; 31.7% in assay [8]; 3.19% in assay [9]; 7.79% in assay [10]; -0.476% in assay [11].
Regarding `COc1ccc(OC)c(NC(=O)N2CCCC2c2ccco2)c1` (stereo unspecified), the Percent Effect in assay [1] is -1.78%; in assay [2], 5.2%; in assay [3], 7.39%; in assay [4], -2.94%; in [5], -0.888%; in assay [6] it was 1.94%. In addition, the Percent Effect is 7.83% in [7]; 13.8% in [8]; -1.06% in assay [9]; 3.85% in [10]; -8.44% in assay [11].
With `CCC1CN(Cc2ccccc2)CCN1Cc1nnc(C2CCC2)o1` (stereo unspecified), the Percent Effect in [1] was -1.22%; in assay [2], 2.74%; in [3] it was -2.21%; in assay [4], 8.69%; in [5] it was 6.07%; in [6] it was 5.91%. Also, the Percent Effect in [7] is 1.95%; in [8] it was -3.45%; in assay [9], 1.07%; in [10], 5%; in [11], -0.293%.
Take `Cc1nc(CN(C)C2CCN(Cc3ccc4c(c3)OCCO4)C2)no1` (stereo unspecified): the Percent Effect in assay [1] is -7.11%; in assay [2] it was 13%; in [3], -0.861%; in assay [4], -3.18%; in assay [5], 5.39%; in assay [6], 1.9%. The Percent Effect is 2.83% in assay [7]; -7.46% in assay [8]; 5.71% in assay [9]; 11.8% in [10]; -17.4% in assay [11].
`Cc1cccc(CN2CCC3(CCCN(C(=O)c4ccsc4)C3)C2=O)n1` (stereo unspecified): the Percent Effect is -2.33% in assay [1]; 0% in assay [2]; 10.5% in [3]; -2.49% in assay [4]; 0.0986% in assay [5]; -0.645% in assay [6]. For the same compound, the Percent Effect in [7] was 3.48%; in assay [8] it was -3.21%; in assay [9], 3.17%; in assay [10] it was 3.85%; in assay [11], 87.7%.
For `O=C1NCCN1C1CCN(Cc2ccccn2)CC1`, the Percent Effect was -1.85% in assay [1]; 0% in assay [2]; -5.58% in assay [3]; 1.53% in assay [4]; -2.12% in assay [5]; 1.91% in assay [6]. For the same compound, the Percent Effect was 8.62% in assay [7]; 0.116% in assay [8]; 3.7% in assay [9]; 2.44% in [10]; -3.18% in assay [11].
Consider `Cn1cccc1CNC(=O)N(CCO)C1CCCc2ccccc21` (stereo unspecified), for which the Percent Effect in assay [1] is -4.61%; in assay [2] it was -5.26%; in [3] it was -1.52%; in [4] it was 0.538%; in assay [5] it was 3.8%; in assay [6], -14.2%. For the same compound, the Percent Effect was 2.01% in assay [7]; 1.76% in assay [8]; 2.13% in assay [9]; 0% in assay [10]; -9.55% in assay [11].
On to `O=C(Nc1cnn(CCN2CCOCC2)c1)c1cc(F)ccc1F`, for which the Percent Effect in assay [1] is -1.54%; in assay [2], 7.89%; in assay [3], -3.4%; in assay [4] it was 20.5%; in [5] it was -1.32%; in assay [6] it was 1.53%. The Percent Effect in assay [7] was -3.17%; in [8], -12.4%; in assay [9], 4.41%; in [10] it was 9.76%; in assay [11], 3.02%.
On to `CC(C)c1n[nH]c(C2CN(C(=O)C3=COCC3)CCO2)n1` (stereo unspecified), for which the Percent Effect in assay [1] is -3.67%; in assay [2], 2.63%; in assay [3], 1.65%; in [4], 11.9%; in assay [5], 0.0934%; in assay [6], 5.4%. Besides, the Percent Effect in assay [7] was -5.33%; in assay [8] it was -8.69%; in [9] it was 2.46%; in [10] it was 3.7%; in assay [11], 10.5%.
As to `Cc1nccn1-c1nccnc1C1CCN(Cc2ccc(F)cc2)CC1`, the Percent Effect is -2.09% in assay [1]; 21.3% in [2]; 4.62% in assay [3]; -5.84% in assay [4]; 5.91% in assay [5]; -2.56% in assay [6]. Also, the Percent Effect is 15.2% in assay [7]; 7.46% in assay [8]; 4.25% in assay [9]; 16.7% in assay [10]; -4.22% in assay [11].
